Source: PubChem BioAssay (NMMLSC)
Only some compounds are listed: those with a hit (about 2.5% of all), similar ones and a draw of the others.
GRK2 aptamer HTS: inhibitors of human GRK2 displacing RNA aptamer; 330,000 compounds, 0.59% hits; bead flow cytometry, FAM-aptamer displacement from GRK2; inhibition of aptamer binding, % at 10 µM; P25098;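 active = inhibition of aptamer binding above 40%, roughly 3 SD of noise, on plates passing a quality check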;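 also: median bead fluorescence of bound FAM aptamer so fluorescent compounds give negative values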
Target sequence (P25098 whole entry, looked up): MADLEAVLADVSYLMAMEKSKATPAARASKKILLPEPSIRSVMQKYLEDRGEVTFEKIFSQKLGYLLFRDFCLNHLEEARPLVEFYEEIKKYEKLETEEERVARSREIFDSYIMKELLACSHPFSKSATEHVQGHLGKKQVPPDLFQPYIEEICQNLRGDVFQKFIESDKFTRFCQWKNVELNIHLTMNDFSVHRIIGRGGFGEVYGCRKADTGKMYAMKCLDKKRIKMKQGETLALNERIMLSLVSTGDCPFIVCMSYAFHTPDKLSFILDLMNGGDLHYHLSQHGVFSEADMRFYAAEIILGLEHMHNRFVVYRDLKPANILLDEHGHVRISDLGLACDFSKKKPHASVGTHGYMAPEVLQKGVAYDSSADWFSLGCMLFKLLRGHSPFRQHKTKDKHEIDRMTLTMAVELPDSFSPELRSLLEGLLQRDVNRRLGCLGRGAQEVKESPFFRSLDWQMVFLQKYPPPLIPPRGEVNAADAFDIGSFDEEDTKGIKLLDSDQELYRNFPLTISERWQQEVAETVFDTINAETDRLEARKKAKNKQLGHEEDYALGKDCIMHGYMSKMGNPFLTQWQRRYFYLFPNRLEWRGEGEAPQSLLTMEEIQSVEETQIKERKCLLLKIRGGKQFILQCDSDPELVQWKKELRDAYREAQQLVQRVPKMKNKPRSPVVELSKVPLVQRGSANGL
MEKK2wt PB1 HTS: raises or lowers MEK5 binding to wildtype human MEKK2 PB1 domain; bead flow cytometry, Alexa488-MEK5 binding to MEKK2 WT; actives lie on both sides; binding response (% of control), % at 10 µM; 290,000 compounds, 1.1% hits; AID 1531; in the data active = binding response below about 67% or above about 130%
MEKK3 PB1 HTS: MEKK3-MEK5 PB1 interaction, increase or decrease. bead-based flow cytometry, Alexa488-MEK5 binding to MEKK3; actives lie on both sides; 0 = blocked by unlabeled MEK5, 100 = vehicle. AID 1529. binding response (% of control), % at 10 µM. Q99759. 290,000 compounds, 1.4% hits;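 active = binding response more than 3 SD above or below the average of its plate-row segment, actives on both sides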;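 also: Alexa488 bead fluorescence after subtracting the streptavidin-only scavenger bead signal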
MEKK2 mut-MEK5: signal of MEK5 binding to mutant human MEKK2 PB1 domain | AID 1530 | 290,000 compounds, 0.35% hits | percent response, % at 10 µM | bead flow cytometry, Alexa488-MEK5 binding to MEKK2 mutant; in the data active = percent response above about 24%, passing the limit was not always enough
MEKK2wt confirm: raises or lowers MEK5 binding to wildtype human MEKK2, retest | shares compounds with MEKK3 PB1 HTS | bead flow cytometry, Alexa488-MEK5 binding to MEKK2 WT; actives lie on both sides | binding response (% of control), % at 10 µM | 5,900 compounds, 2.4% hits; in the data active = binding response below about 16% or above about 210%; inactive = in between
MEKK2mut-MEK5: signal of MEK5 binding to mutant human MEKK2, retest. percent response, % at 10 µM. bead flow cytometry, Alexa488-MEK5 binding to MEKK2 mutant. 5,900 compounds, 2% hits. AID 1893. shares compounds with MEKK3 PB1 HTS; in the data active = percent response mostly above about 71%, no sharp cut-off; inactive = mostly below about 38%;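 also: higher means compound restores mutant binding toward wildtype level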
MEKK3-MEK5 inh: confirmation of inhibitors of MEK5 binding to human MEKK3; bead flow cytometry, Alexa488-MEK5 binding to MEKK3; stronger effect = lower value; 5,900 compounds, 1.8% hits; binding response (% of control), % at 10 µM; AID 1894; shares compounds with MEKK3 PB1 HTS;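 active = binding response below 72% of control, or above a set upper limit, though filed actives all read lower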;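 also: 100% = DMSO only wells and 0% = binding blocked by excess unlabeled MEK5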
* = called active by the depositor; nt = no result given; [ ] = another dose, or the depositor's remark.

SMILES	GRK2 aptamer HTS	MEKK2wt PB1 HTS	MEKK3 PB1 HTS	MEKK2 mut-MEK5	MEKK2wt confirm	MEKK2mut-MEK5	MEKK3-MEK5 inh
Cc1cc(C(C)(C)C)ccc1OCCOCCN1CCCC1	0	110	136*	1	108	-2	100
CCOC(=O)c1ccc(N2CCN(c3ccccc3F)CC2)c(NC(=O)Nc2ccccc2)c1	0	30*[inhibitor]	102	9	106	-2	103
O=C(Nc1ccccc1)Nc1ncc([N+](=O)[O-])s1	nt	89	93	-2	nt	nt	nt
Brc1ccc(-c2nnc(-c3cccnc3)c3conc23)cc1	2	78	80*[inhibitor]	-5	99	1	102
O=C(Nc1nnc(C2CCCCC2)s1)C1CC(=O)N(c2ccccc2)C1 (stereo not drawn)	1	96	104	0	nt	nt	nt
CCOC(=O)c1cn(Cc2ccccc2)nn1	4	101	131*	0	100	-3	105
COc1ccccc1NC(=O)C(=O)NCC(c1ccco1)N1CCc2ccccc21 (stereo not drawn)	0	nt	nt	nt	nt	nt	nt
COc1ccc(N2CCN(C(=O)CN(Cc3ccccc3)S(C)(=O)=O)CC2)cc1	0	64	55*[inhibitor]	-22	111	13	106
N=C1C=CC=C2C1=NC1(CCCCC1)N2O	0	2.0*[inhibitor]	2.0*[inhibitor]	-21	84	-6	87
COc1cc(C2C(C(=O)OC(C)C)=C(C)Nc3ncnn32)cc(OC)c1OC (stereo not drawn)	0	116	111	17	nt	nt	nt
COc1ccc(CCNC(=O)CSc2nn(-c3ccccc3)c(=S)s2)cc1OC	0	105	148*	0	107	-3	106
CC(C)(C)c1nnc(NC(=O)CCS(=O)(=O)Cc2ccccc2)s1	0	100	101	0	nt	nt	nt
CC(C)C[C@H](NC(=O)c1nc[nH]c1C(=O)N[C@@H](CC(C)C)C(=O)OC(C)(C)C)C(=O)OCc1ccccc1	2	99	102	-8	nt	nt	nt
CCOC(=O)c1cn[nH]c1NC(=S)Nc1ccc(OC)cc1	4	62	50*[inhibitor]	-21	106	-1	106
CCC/C=C1/CCCOC(C(=O)NCc2ccc(S(C)(=O)=O)cc2)(C(F)(F)F)C1 (stereo not drawn)	0	101	103	4	nt	nt	nt
O=C(COC(=O)C1(c2ccc(F)cc2)CCCC1)Nc1ncc(C(F)(F)F)cc1Cl	1	111	133*	2	101	-2	102
O=C1C2C3C=CC(C3)C2C(=O)N1c1ccc2ccccc2c1 (stereo not drawn)	0	116	114	26*	99	-4	99
CCN1C(=O)CC(c2ccc(OC(C)C)cc2)C1=O (stereo not drawn)	4	104	103	-2	nt	nt	nt
CCOc1ccccc1CN1CCN(Cc2c[nH]c3ccccc23)CC1CCO (stereo not drawn)	0	134*	113	20	126	19	108
O=C(NCc1ccc2c(c1)OCO2)c1ccc(=O)[nH]c1	2	113	111	19	nt	nt	nt
CCOc1ccc2nc(NC(=O)CSCC(=O)Nc3cc(C)on3)sc2c1	0	nt	nt	nt	nt	nt	nt
S=C(Nc1ccccc1Cl)NC1CCN(Cc2ccccc2)CC1	1	101	69*[inhibitor]	-1	100	6	101
Cc1cccc(CN2C(=O)c3ccccc3Sc3ccc(C(=O)NCCCN4CCOCC4)cc32)c1	0	114	100	9	nt	nt	nt
COc1ccc(-n2c(=S)[nH]c3cc(C(=O)Nc4ccc(OC)c(OC)c4)ccc3c2=O)cc1	0	103	140*	-1	94	-4	100
O=c1oc2ccccc2nc1/C=C(\O)c1ccccc1	nt	100	100	-5	nt	nt	nt
SMILES	GRK2 aptamer HTS	MEKK2wt PB1 HTS	MEKK3 PB1 HTS	MEKK2 mut-MEK5	MEKK2wt confirm	MEKK2mut-MEK5	MEKK3-MEK5 inh
COc1ccccc1CNC(=O)CCNC(=O)Cn1cnc2ccccc2c1=O	0	-1.0*[inhibitor]	0.0*[inhibitor]	-9	99	-3	99
N#C/C(=C/c1ccccc1[N+](=O)[O-])c1nnc2n1CCCCC2	6	100	98	-2	nt	nt	nt
Cc1c(Br)c(C(=O)N2CCc3ccccc32)nn1C	0	103	99	2	nt	nt	nt
COc1cc(NC(=O)c2ccc3snnc3c2)cc(OC)c1	0	97	96	-21	nt	nt	nt
COc1ccc2c(c1OC)C(=O)N1N=C(c3ccc(Br)cc3)CC21 (stereo not drawn)	0	116	109	35	nt	nt	nt
O=c1[nH]nc(CNc2ccc(OC(F)(F)F)cc2)c2ccccc12	1	50	39*[inhibitor]	-17	100	-4	104
CC(C)c1ccc(OCCCN2CCCC2)cc1	0	102	103	26*	95	-9	90
CCCN(CCC)S(=O)(=O)c1ccc(C(=O)Nc2nnc(CSC)o2)cc1	0	106	111	5	nt	nt	nt
Nc1nnc(CSCc2ccc(Cl)cc2)s1	14	99	97	0	nt	nt	nt
Nc1ccc(S(=O)(=O)NC2=NCCCCC2)cc1	0	76	76	-13	nt	nt	nt
Cc1nc2c3cc(F)ccc3n(CCN3CCCCC3)c2s1	0	112	102	7	nt	nt	nt
CCCN(CCC)c1nc(N)c(C#N)c(CC#N)c1C#N	4	99	100	-2	nt	nt	nt
Cc1nnc(N)s1	2	82	73*[inhibitor]	-37	101	0	101
O=C(Nc1cccc(O)c1)C(Cc1ccccc1)N1C(=O)c2cccc3cccc(c23)C1=O (stereo not drawn)	0	101	140*	0	98	-3	102
c1ccc(Nc2nc(N3CCCCC3)nc(N3CCCCC3)n2)cc1	0	106	105	3	nt	nt	nt
COc1ccc(C(C)=O)cc1COC(=O)c1ccc2ccccc2n1	3	107	129*	-1	102	3	102
Cc1cnc(C(=O)OCC(=O)Nc2cc(-c3cc(C)c(C)cc3C)nn2-c2ccccc2)cn1	0	nt	nt	nt	nt	nt	nt
CCOC(=O)COc1c(Br)cc(C2NC(=O)NC(C)=C2C(C)=O)cc1OC (stereo not drawn)	9	104	131*	0	88	-13	83
CCCP(=O)(CCC)CCP(=O)(c1ccccc1)c1ccccc1	0	96	63*[inhibitor]	0	97	-4	94
CCn1c(CCNC(=O)c2cccs2)nnc1SCC(=O)NC1CCCCC1	0	0.0*[inhibitor]	1.0*[inhibitor]	-41	94	-8	96
O=C(CNC(=O)Cc1ccccc1)NCc1cccc(C(F)(F)F)c1	3	98	104	-1	nt	nt	nt
COc1ccc2oc(C(=O)Nc3ccc(S(=O)(=O)N(C)C4CCN(C)CC4)cc3)c(C)c2c1	8	157*	107	17	159	28	105
